# About 79,000 compounds went through this panel and 15% of them were active in at least one assay; those are over-represented in the sample as a whole. Values without a mark were called inactive. The source made the active and inactive calls. Rule as the data show it: active = growth inhibition above about 70%; inactive = the rest.
# Key:
# [1] = NCI Yeast Anticancer Drug Screen. Data for the mlh1 strain (AID 171);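 also: 0% = growth of vehicle-treated control cultures of the same strain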; details: S. cerevisiae mlh1 strain growth inhibition, stronger effect = higher value
# Procedure, shortened: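 Read-out: growth inhibition versus vehicle controls. Strain: engineered yeast with a defined DNA repair or cell cycle defect, compound-treated.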
# [2] = NCI Yeast Anticancer Drug Screen. Data for the sgs1 strain (AID 173);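 also: 0% = growth of vehicle-only control cultures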; details: S. cerevisiae sgs1 mutant, stronger effect = higher value
# Procedure, shortened: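 Read-out: yeast growth inhibition relative to vehicle controls, following compound exposure of a strain with a defined DNA repair/cell cycle alteration.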
# [3] = NCI Yeast Anticancer Drug Screen. Data for the mlh1 rad18 strain (AID 175); details: S. cerevisiae mlh1 rad18 strain growth inhibition, stronger effect = higher value
# Procedure, shortened: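 Yeast w/ defined DNA-repair lesions; compound exposure; growth vs vehicle controls → % inhibition.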
# [4] = NCI Yeast Anticancer Drug Screen. Data for the rad18 strain (AID 177); details: S. cerevisiae rad18 mutant growth inhibition, stronger effect = higher value
# Procedure, shortened: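 Readout: growth inhibition vs vehicle controls. Cells: genetically altered yeast strain, DNA repair defect.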
# [5] = NCI Yeast Anticancer Drug Screen. Data for the rad52 strain (AID 147);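 also: 0% = growth of vehicle-treated control cultures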; details: S. cerevisiae rad52 mutant growth inhibition, stronger effect = higher value
# Procedure, shortened: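 Read-out: growth inhibition versus vehicle-treated controls. Cells were a DNA repair-deficient yeast strain treated with compounds.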
# [6] = NCI Yeast Anticancer Drug Screen. Data for the wt1 strain (AID 149);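 also: 0% = growth of vehicle-treated wt1 cultures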; details: S. cerevisiae wt1 strain (SPY 50644) growth inhibition, stronger effect = higher value
# Procedure, shortened: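 Compounds are added to wt1 yeast cultures. Growth is then measured. Inhibition is expressed relative to vehicle-treated controls.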
# [7] = NCI Yeast Anticancer Drug Screen. Data for the rad50EPP+ strain (AID 151);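 also: 0% = growth of vehicle-treated control cultures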; details: S. cerevisiae rad50 mutant strain, stronger effect = higher value
# Procedure, shortened: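 Growth inhibition read against vehicle controls in rad50EPP+ yeast, a strain altered in DNA damage repair, after compound exposure.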
# [8] = NCI Yeast Anticancer Drug Screen. Data for the mgt1 strain (AID 153); details: S. cerevisiae mgt1 mutant growth inhibition, stronger effect = higher value
# Procedure, shortened: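 mgt1 yeast grown with test compound; read-out is growth inhibition versus vehicle-treated cultures.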
# [9] = NCI Yeast Anticancer Drug Screen. Data for the rad14 strain (AID 159);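 also: 0% = growth of vehicle-treated control cultures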; details: S. cerevisiae rad14 strain growth inhibition, stronger effect = higher value
# Procedure, shortened: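 A mutant yeast strain defective in DNA damage repair is treated with compound; inhibition of its growth is scored against untreated, vehicle-exposed cultures.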
# [10] = NCI Yeast Anticancer Drug Screen. Data for the CLN2oe strain (AID 163);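 also: 0% = growth of vehicle-only control cultures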; details: S. cerevisiae CLN2oe strain, stronger effect = higher value
# Procedure, shortened: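 Read-out: yeast growth inhibition, expressed relative to vehicle-only controls. The strain bears an engineered cell-cycle alteration.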
# [11] = NCI Yeast Anticancer Drug Screen. Data for the wt2 strain (AID 169);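 also: 0% = growth of vehicle-treated yeast cultures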; details: S. cerevisiae wt2 strain growth inhibition, stronger effect = higher value
# Procedure, shortened: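 Read-out: growth inhibition versus vehicle-treated control cultures after compound exposure of the yeast strain.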
# [12] = NCI Yeast Anticancer Drug Screen. Data for the rad50 strain (AID 155);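 also: 0% = growth of vehicle-only cultures of the same strain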; details: S. cerevisiae rad50 strain growth inhibition, stronger effect = higher value
# Procedure, shortened: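 Inhibition values express reduced yeast growth in compound-treated cultures relative to vehicle-treated controls.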
# [13] = NCI Yeast Anticancer Drug Screen. Data for the mec2-1 strain (AID 157); details: S. cerevisiae mec2-1 strain, stronger effect = higher value
# Procedure, shortened: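 Yeast mec2-1 mutant treated with compound. Readout: growth inhibition vs vehicle controls.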
# [14] = NCI Yeast Anticancer Drug Screen. Data for the sgs1 mgt1 strain (AID 161);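 also: 0% = growth of cultures given vehicle only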; details: S. cerevisiae sgs1 mgt1 strain, stronger effect = higher value
# Procedure, shortened: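 Mutant yeast exposed to compound; growth scored against vehicle-only wells.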
# [15] = NCI Yeast Anticancer Drug Screen. Data for the cln2 rad14 strain (AID 165);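 also: 0% = growth equal to vehicle treated cultures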; details: S. cerevisiae cln2 rad14 strain, stronger effect = higher value
# Procedure, shortened: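 cln2 rad14 yeast strain; compound exposure; growth inhibition read vs vehicle controls.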
# [16] = NCI Yeast Anticancer Drug Screen. Data for the bub3 strain (AID 167); details: S. cerevisiae bub3 mutant strain, stronger effect = higher value
# Procedure, shortened: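 Steps: expose the mutant yeast strain to compound; grow alongside vehicle-treated cultures; measure growth; express inhibition against the vehicle cultures.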
# [17] = at 5.0 µM (retest, dose inferred, filed as 0.5)
# [18] = at 50.0 µM (retest, dose inferred, filed as 5.0)
smiles,measurement,setting,value
N#C/C(=C1C=C/C(=N/O)c2ccccc2/1)c1ccccc1,growth inhibition,[1]; at 1.2 µM,-1%
same,growth inhibition,[1]; at 3.7 µM,-2%
same,growth inhibition,[1]; at 11.0 µM,1%
same,growth inhibition,[1]; at 33.0 µM,73% (active)
same,growth inhibition,[1]; at 100.0 µM,57%
same,growth inhibition,[2]; at 1.2 µM,-2%
same,growth inhibition,[2]; at 3.7 µM,-2%
same,growth inhibition,[2]; at 11.0 µM,1%
same,growth inhibition,[2]; at 33.0 µM,95% (active)
same,growth inhibition,[2]; at 100.0 µM,66%
same,growth inhibition,[3]; [17],49%
same,growth inhibition,[3]; [18],96% (active)
same,growth inhibition,[3]; at 50.0 µM,91.5% (active)
same,growth inhibition,[4]; at 1.2 µM,-1%
same,growth inhibition,[4]; at 3.7 µM,3%
same,growth inhibition,[4]; at 11.0 µM,-1%
same,growth inhibition,[4]; at 33.0 µM,88% (active)
same,growth inhibition,[4]; at 100.0 µM,80% (active)
CC(=O)[O-].O=C([CH-]C(=O)c1ccccc1)c1ccccc1.O=C([CH-]C(=O)c1ccccc1)c1ccccc1.[Sm+3],growth inhibition,[5]; at 1.2 µM,4%
same,growth inhibition,[5]; at 3.7 µM,-2%
same,growth inhibition,[5]; at 11.0 µM,80% (active)
same,growth inhibition,[5]; at 33.0 µM,97% (active)
same,growth inhibition,[5]; at 100.0 µM,98% (active)
same,growth inhibition,[6]; at 1.2 µM,4%
same,growth inhibition,[6]; at 3.7 µM,4%
same,growth inhibition,[6]; at 11.0 µM,25%
same,growth inhibition,[6]; at 33.0 µM,98% (active)
same,growth inhibition,[6]; at 100.0 µM,97% (active)
same,growth inhibition,[7]; at 1.2 µM,35%
same,growth inhibition,[7]; at 3.7 µM,70% (active)
same,growth inhibition,[7]; at 11.0 µM,52%
same,growth inhibition,[7]; at 33.0 µM,70% (active)
same,growth inhibition,[7]; at 100.0 µM,79% (active)
same,growth inhibition,[8]; at 1.2 µM,0%
same,growth inhibition,[8]; at 3.7 µM,6%
same,growth inhibition,[8]; at 11.0 µM,50%
same,growth inhibition,[8]; at 33.0 µM,98% (active)
same,growth inhibition,[8]; at 100.0 µM,98% (active)
same,growth inhibition,[9]; at 1.2 µM,6%
same,growth inhibition,[9]; at 3.7 µM,7%
same,growth inhibition,[9]; at 11.0 µM,97% (active)
same,growth inhibition,[9]; at 33.0 µM,99% (active)
same,growth inhibition,[9]; at 100.0 µM,98% (active)
same,growth inhibition,[10]; at 1.2 µM,-3%
same,growth inhibition,[10]; at 3.7 µM,6%
same,growth inhibition,[10]; at 11.0 µM,45%
same,growth inhibition,[10]; at 33.0 µM,97% (active)
same,growth inhibition,[10]; at 100.0 µM,97% (active)
same,growth inhibition,[11]; at 1.2 µM,1%
same,growth inhibition,[11]; at 3.7 µM,8%
same,growth inhibition,[11]; at 11.0 µM,65%
same,growth inhibition,[11]; at 33.0 µM,98% (active)
same,growth inhibition,[11]; at 100.0 µM,98% (active)
same,growth inhibition,[1]; at 1.2 µM,3%
same,growth inhibition,[1]; at 3.7 µM,8%
same,growth inhibition,[1]; at 11.0 µM,70% (active)
same,growth inhibition,[1]; at 33.0 µM,98% (active)
same,growth inhibition,[1]; at 100.0 µM,99% (active)
same,growth inhibition,[2]; at 1.2 µM,2%
same,growth inhibition,[2]; at 3.7 µM,7%
same,growth inhibition,[2]; at 11.0 µM,59%
same,growth inhibition,[2]; at 33.0 µM,97% (active)
same,growth inhibition,[2]; at 100.0 µM,97% (active)
same,growth inhibition,[4]; at 1.2 µM,5%
same,growth inhibition,[4]; at 3.7 µM,12%
same,growth inhibition,[4]; at 11.0 µM,43%
same,growth inhibition,[4]; at 33.0 µM,98% (active)
same,growth inhibition,[4]; at 100.0 µM,97% (active)
CCOP1(=O)C=C(Sc2ccc([N+](=O)[O-])cc2[N+](=O)[O-])C(C)(C)O1 (stereo unspecified),growth inhibition,[5]; at 1.2 µM,2%
same,growth inhibition,[5]; at 3.7 µM,6%
same,growth inhibition,[5]; at 11.0 µM,16%
same,growth inhibition,[5]; at 33.0 µM,39%
same,growth inhibition,[5]; at 100.0 µM,84% (active)
same,growth inhibition,[6]; at 1.2 µM,2%
same,growth inhibition,[6]; at 3.7 µM,2%
same,growth inhibition,[6]; at 11.0 µM,6%
same,growth inhibition,[6]; at 33.0 µM,4%
same,growth inhibition,[6]; at 100.0 µM,31%
same,growth inhibition,[7]; at 1.2 µM,-4%
same,growth inhibition,[7]; at 3.7 µM,-3%
same,growth inhibition,[7]; at 11.0 µM,-2%
same,growth inhibition,[7]; at 33.0 µM,13%
same,growth inhibition,[7]; at 100.0 µM,53%
same,growth inhibition,[12]; at 1.2 µM,2%
same,growth inhibition,[12]; at 3.7 µM,9%
same,growth inhibition,[12]; [17],28%
same,growth inhibition,[12]; at 11.0 µM,16%
same,growth inhibition,[12]; at 33.0 µM,37%
same,growth inhibition,[12]; [18],40%
same,growth inhibition,[12]; at 50.0 µM,51.4%
same,growth inhibition,[12]; at 100.0 µM,83% (active)
same,growth inhibition,[13]; at 1.2 µM,7%
same,growth inhibition,[13]; at 3.7 µM,12%
same,growth inhibition,[13]; [17],27%
same,growth inhibition,[13]; at 11.0 µM,18%
same,growth inhibition,[13]; at 33.0 µM,41%
same,growth inhibition,[13]; [18],41%
same,growth inhibition,[13]; at 50.0 µM,8.65%
same,growth inhibition,[13]; at 100.0 µM,87% (active)
same,growth inhibition,[9]; at 1.2 µM,1%
same,growth inhibition,[9]; at 3.7 µM,3%
same,growth inhibition,[9]; at 11.0 µM,9%
same,growth inhibition,[9]; at 33.0 µM,20%
same,growth inhibition,[9]; at 100.0 µM,43%
same,growth inhibition,[14]; [17],23%
same,growth inhibition,[14]; [18],38%
same,growth inhibition,[14]; at 50.0 µM,33%
same,growth inhibition,[10]; at 1.2 µM,3%
same,growth inhibition,[10]; at 3.7 µM,0%
same,growth inhibition,[10]; at 11.0 µM,1%
same,growth inhibition,[10]; at 33.0 µM,11%
same,growth inhibition,[10]; at 100.0 µM,37%
same,growth inhibition,[15]; [17],7%
same,growth inhibition,[15]; [18],44%
same,growth inhibition,[15]; at 50.0 µM,26.1%
same,growth inhibition,[16]; at 1.2 µM,5%
same,growth inhibition,[16]; at 3.7 µM,7%
same,growth inhibition,[16]; [17],11%
same,growth inhibition,[16]; at 11.0 µM,16%
same,growth inhibition,[16]; at 33.0 µM,40%
same,growth inhibition,[16]; [18],31%
same,growth inhibition,[16]; at 50.0 µM,1.9%
same,growth inhibition,[16]; at 100.0 µM,92% (active)
same,growth inhibition,[11]; at 1.2 µM,4%
same,growth inhibition,[11]; at 3.7 µM,8%
same,growth inhibition,[11]; at 11.0 µM,12%
same,growth inhibition,[11]; at 33.0 µM,25%
same,growth inhibition,[11]; at 100.0 µM,72% (active)
same,growth inhibition,[1]; at 1.2 µM,3%
same,growth inhibition,[1]; at 3.7 µM,7%
same,growth inhibition,[1]; at 11.0 µM,14%
same,growth inhibition,[1]; at 33.0 µM,31%
same,growth inhibition,[1]; at 100.0 µM,83% (active)
same,growth inhibition,[2]; at 1.2 µM,3%
same,growth inhibition,[2]; at 3.7 µM,6%
same,growth inhibition,[2]; at 11.0 µM,13%
same,growth inhibition,[2]; at 33.0 µM,37%
same,growth inhibition,[2]; at 100.0 µM,84% (active)
same,growth inhibition,[3]; [17],25%
same,growth inhibition,[3]; [18],60%
same,growth inhibition,[3]; at 50.0 µM,42.2%
same,growth inhibition,[4]; at 1.2 µM,0%
same,growth inhibition,[4]; at 3.7 µM,9%
same,growth inhibition,[4]; at 11.0 µM,28%
same,growth inhibition,[4]; at 33.0 µM,66%
same,growth inhibition,[4]; at 100.0 µM,92% (active)
